Test results as given in PubChem BioAssay.
The source made the active and inactive calls.

test: PSAC antagonists in infected red cells, primary screen, cell-based, P. falciparum Indochina, OD700, 18 h (AID 1157); details: P. falciparum Indochina infected erythrocytes, osmotic lysis OD700, 18 h; higher = more signal, called active from +8 up or from −8 down

Compound | z-score
CCOc1cc(C(O)C2C=CC3C(=O)N(c4ccccc4)C(=O)C3N2Nc2ccc(C#N)cc2)ccc1O (configuration not stated) | 1.27 (inactive)
Cc1cc(C)cc(N2C(=O)CSC2c2cccc([N+](=O)[O-])c2)c1 (configuration not stated) | -0.237 (inactive)
COCCOC(=O)N1C(=O)[C@@]2(c3cc(C#CC4(O)CCCCCC4)ccc31)[C@H](c1ccc(O)cc1)N1[C@H](c3ccccc3)[C@H](c3ccccc3)OC(=O)[C@H]1[C@@H]2C(=O)NC[C@H](O)c1ccccc1 | 0.196 (inactive)
C=CCN1C(=O)[C@@]2(CCS(=O)(=O)c3ccccc3)N=C(c3ccc(OCCCO)cc3)O[C@H]2c2ccccc21 | 6.35 (inactive)
CCOC(=O)C[C@H]1[C@H](OC(=O)c2cc3ccccc3oc2=O)[C@@H](NC(=O)c2ccc(-c3ccccc3)cc2)c2cc(OCCCO)ccc2N1C(=O)c1ccccc1 | -2.22 (inactive)
CCCCO[C@H]1C[C@H]2C(I)=C[C@@H]1C(=O)[C@]21CO1 | -0.16 (inactive)
[N-]=[N+]=NCc1ccccc1[C@H]1OC(c2ccc(OCCCO)cc2)=N[C@@]1(CCS(=O)(=O)c1ccccc1)C(=O)N1CCCCC1 | 1.5 (inactive)

test: modulators of S6 phosphorylation in cells, primary screen, cell-based, A549, cytoblot, luminescence, serum-stimulated (AID 1158); details: A549 phospho-S6 cytoblot, 5 h, higher = more signal;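 note: serum-stimulated A549 lung adenocarcinoma cells; signal is phosphorylated S6 detected by cytoblot immunostaining with HRP secondary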

Compound | z-score
CC(C)Cc1ccc(CN2CC[C@@H](NC(=O)Nc3ccccc3)C2)cc1 | -1.03
COC(=O)[C@@]1(Cc2ccc(F)cc2)[C@H]2c3cc(C(=O)N4CCCC4)n(CCN4CNCC4=O)c3C[C@H]2CN1C(=O)c1ccccc1 | 1
COC(=O)[C@@]1(Cc2ccccc2)[C@@H]2C(=CC(=O)[C@H]2CC(=O)C(=O)N(C)C)CN1C(=O)c1ccccc1 | -0.52
C=CCC(OC(C)=O)[C@@H]1[C@@H](N(Cc2ccc(-c3ccccc3)cc2)C(=O)Cc2ccc(F)cc2)c2cc(OCCCO)ccc2N1C(=O)Cc1ccc(OC)cc1 (some centres not stated) | -0.152
COc1ccc([Si](C)(C)[C@@H]2[C@@H](CCn3cc([C@H](O)c4ccccc4)nn3)O[C@]3(C(=O)N(Cc4ccc(N5CCC5=O)cc4)c4ccccc43)[C@H]2C)cc1 | 0.759
C=C(C)[C@@H]1CC=C(C(O)C2C=CC3C(=O)N(c4ccccc4)C(=O)C3N2Nc2ccccc2F)CC1 (some centres not stated) | -1.23
Cc1ccc(S[C@]2(C(=O)O)CC(=O)N(Cc3ccccc3Cl)[C@@H]2c2ccc(CO)cc2I)cc1 | -0.0366
O=C1C2C=CC(C(O)c3ccccc3)N(Nc3ccccc3F)C2C(=O)N1c1ccccc1 (configuration not stated) | 0.113
[N-]=[N+]=NCc1ccccc1[C@@H]1OC(c2ccc(OCCCO)cc2)=N[C@]1(CCS(=O)(=O)c1ccccc1)C(=O)NCC(O)CO (some centres not stated) | 2.02
COC(=O)c1c(CC[C@@H](CO)NC(=O)N[C@H](Cn2cc(C3(O)CCCCC3)nn2)C(C)C)oc(C(C)=O)c1C(=O)OC | 2.22
O=C1C2C=CC(C(O)c3ccc(F)cc3)N(n3cnnc3)C2C(=O)N1Cc1ccccc1 (configuration not stated) | 1.2
Cc1ccc(S[C@]2(C(=O)NCC(F)(F)F)CC(=O)N(Cc3ccccc3)[C@@H]2c2ccc(CO)cc2I)cc1 | -0.404
C=C(/C(=C/C[C@H](OC(C)=O)c1ccccc1OCCO)c1cc(C(=O)OC)ccc1OC)C(C)C | 1.09
CC(C)N1C(=O)C[C@@](C(=O)NCCCN(C)C)(c2ccc([N+](=O)[O-])cc2)[C@H]1c1ccc(CO)cc1 | 0.23
COCCOC(=O)N1C(=O)[C@@]2(c3cc(C#Cc4ccc(OC)cc4)ccc31)[C@H](c1ccccc1OCCO)N1[C@H](c3ccccc3)[C@H](c3ccccc3)OC(=O)[C@H]1[C@@H]2C(=O)N1CCCCCCC1 | 1.99
O=C1NC(=O)C2C1C=CC(C(O)c1cccc3ccccc13)N2Nc1ccc(Cl)cc1Cl (configuration not stated) | -1.11
C=CCNC(=O)[C@H]1[C@@H]2C(=O)O[C@@H](c3ccccc3)[C@@H](c3ccccc3)N2[C@@H](c2ccc(O)cc2)[C@]12C(=O)Nc1ccc(C#CC3(O)CCCCCC3)cc12 | 0.356
CCCC[C@@H]1C[C@H]1[C@@H](NC(=O)c1ccccc1)c1ccc(C(F)(F)F)cc1 | -0.295

Compound | z-score
NC(=O)N1C(=O)C2C(C1=O)C1C=C(CCCO)C2C(c2cccs2)N1Cc1cccc(OC(F)(F)F)c1 (configuration not stated) | 0.323
CCCC[C@@H]1C[C@H]1[C@@H](NC(=O)c1cccs1)c1ccc(C(F)(F)F)cc1 | -0.79
C=C(/C(=C/C[C@@H](OC(C)=O)c1cccc(OCCO)c1)c1cc(C(=O)OC)ccc1OC)C(C)C | 0.547
CC(C)(C)OC(=O)CC[C@]1(C(=O)NCC(O)CO)N=C(c2ccc(OCCCO)cc2)O[C@H]1c1ccccc1 (some centres not stated) | 2.01
CC(C)(C)N1CC=CC23O[C@@H]4C=CCCOC(=O)C4[C@H]2C(=O)N(CCO)[C@@H]3C1=O (some centres not stated) | 0.461
COc1ccccc1CN1C(=O)c2ccccc2[C@](Cc2ccccc2I)(C(=O)NCC(F)(F)F)[C@@H]1c1ccc(CO)cc1 | -0.317
CCOC(=O)C[C@H]1[C@H](OC(=O)c2ccccc2-c2ccccc2)[C@@H](NC(=O)C2CCCCC2)c2cc(OCCCO)ccc2N1C(=O)Cc1ccc(OC)cc1 | -0.434
COC(=O)CCCCCCC(=O)Nc1ccc(NC(=O)CCCC[P+](c2ccccc2)(c2ccccc2)c2ccccc2)cc1 | 0.274
CN1C(=O)C2C=CC(C(O)COCc3ccccc3)N(N(c3ccccc3)c3ccccc3)C2C1=O (configuration not stated) | -0.849
O=C1O[C@H](c2ccccc2)[C@H](c2ccccc2)N2[C@H]1[C@@H](C(=O)O)[C@]1(C(=O)Nc3ccc(C#CC4=CCCCC4)cc31)[C@H]2c1ccc(O)cc1 | -0.497
CCOc1cc(C(O)C2C=CC3C(=O)N(c4ccccc4)C(=O)C3N2Nc2ccc(C#N)cc2)ccc1O (configuration not stated) | -1.03
Cc1cc(C)cc(N2C(=O)CSC2c2cccc([N+](=O)[O-])c2)c1 (configuration not stated) | -0.261
COCCOC(=O)N1C(=O)[C@@]2(c3cc(C#CC4(O)CCCCCC4)ccc31)[C@H](c1ccc(O)cc1)N1[C@H](c3ccccc3)[C@H](c3ccccc3)OC(=O)[C@H]1[C@@H]2C(=O)NC[C@H](O)c1ccccc1 | 0.101
C=CCN1C(=O)[C@@]2(CCS(=O)(=O)c3ccccc3)N=C(c3ccc(OCCCO)cc3)O[C@H]2c2ccccc21 | 1.06
CCOC(=O)C[C@H]1[C@H](OC(=O)c2cc3ccccc3oc2=O)[C@@H](NC(=O)c2ccc(-c3ccccc3)cc2)c2cc(OCCCO)ccc2N1C(=O)c1ccccc1 | 0.683
CCCCO[C@H]1C[C@H]2C(I)=C[C@@H]1C(=O)[C@]21CO1 | -0.408
[N-]=[N+]=NCc1ccccc1[C@H]1OC(c2ccc(OCCCO)cc2)=N[C@@]1(CCS(=O)(=O)c1ccccc1)C(=O)N1CCCCC1 | 0.515
